A short description of assay [1]: ATG_GLI_CIS: Attagene CIS-FACTORIAL HepG2 Assay for human Zinc Finger Protein GLI1 (AID 2282945). The note with it: HepG2, Attagene cis-factorial reporter mRNA, GLI element; actives raise or lower the signal. The gist of the method: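 HepG2 cells transiently transfected with cis-promoter multiplexed reporter units report endogenous transcription factor activity. After 24 h chemical exposure, reporter mRNA was quantified by RT-PCR, 6-FAM labelling, HpaI digestion and capillary electrophoresis, with bidirectional fitting against DMSO.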

Assay [2] is described as follows: ATG_GRE_CIS: Attagene CIS-FACTORIAL HepG2 Assay for human Glucocorticoid Response Elements (GRE) (AID 2282947). The note with it: HepG2 GRE cis-reporter, Attagene multiplex mRNA; actives raise or lower the signal. The gist of the method: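 HepG2, transient cis-reporter transfection, 24 h. Reporter mRNA: RT-PCR then CE, fluorescence. Fit both directions vs DMSO.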

Assay [3] is described as follows: ATG_ISRE_CIS: Attagene CIS-FACTORIAL HepG2 Assay for human Interferon Regulatory Factor 1 (IRF1) binding to an Interferon-Stimulated Response Element (ISRE) (AID 2282948). The note with it: HepG2 ISRE cis-reporter (Attagene), mRNA transcription readout; actives raise or lower the signal. The gist of the method: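 Endogenous transcription factor activity read as reporter transcript abundance via RT-PCR and capillary electrophoresis. HepG2 cells transiently transfected, 24 h chemical exposure. Gain or loss fitted against DMSO baseline.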

Assay [4] is described as follows: ATG_M_32_CIS: Attagene CIS-FACTORIAL HepG2 Assay for M32 Transcription Factor (Internal Marker) (AID 2282949).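 Further: background control marker of the multiplexed CIS panel rather than a real target.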 Particulars: HepG2 Attagene cis-factorial M32 reporter, mRNA; actives raise or lower the signal. In short, it runs like this: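 Transient MRTU transfection of HepG2; 24 h compound treatment; TriZol RNA, oligo(dT) RT, reporter PCR, 6-FAM primer extension, HpaI cut, CE. Gain/loss of signal vs DMSO.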

The nature of assay [5]: ATG_M_06_CIS: Attagene CIS-FACTORIAL HepG2 Assay for M06 Transcription Factor (Internal Marker) (AID 2282950). Particulars: HepG2 Attagene CIS-FACTORIAL M06 internal marker reporter; actives raise or lower the signal. In short, it runs like this:
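One of many multiplexed endpoints: HepG2 reporter mRNA after 24 h dosing, detected by RT-PCR and capillary electrophoresis fluorescence; gain or loss of signal analysed against DMSO.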

Assay [6] addresses Hypoxia-inducible factor 1-alpha (Homo sapiens) (UniProt Q16665). Put plainly: ATG_HIF1a_CIS: Attagene CIS-FACTORIAL HepG2 Assay for human Hypoxia Inducible Factor 1 (HIF1A) (AID 2282951). Particulars: HepG2 Attagene cis-factorial HIF1a reporter transcription; actives raise or lower the signal. The gist of the method: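 Endogenous-TF cis reporter readout, human HepG2 cells, 24 h incubation; mRNA detected via RT-PCR and capillary electrophoresis fluorescence; DMSO-normalised bidirectional fitting.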

Assay [7] addresses Hepatocyte nuclear factor 6 (Homo sapiens) (UniProt Q9UBC0). The assay can be described thus: ATG_HNF6_CIS: Attagene CIS-FACTORIAL HepG2 Assay for human Hepatocyte Nuclear Factor 6 (HNF6) (AID 2282952). Particulars: HepG2 Attagene cis-factorial HNF6 reporter transcription; actives raise or lower the signal. In short, it runs like this:
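Activity values derive from bidirectional fitting against DMSO of reporter mRNA levels, measured by capillary electrophoresis of labelled RT-PCR products from HepG2 cells exposed 24 h.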

In assay [8] the target is Heat shock factor protein 1 (Homo sapiens) (UniProt Q00613). Put plainly: ATG_HSE_CIS: Attagene CIS-FACTORIAL HepG2 Assay for human Heat Shock Transcription Factor 1 (HSE) (AID 2282953). Particulars: HepG2 HSE cis-reporter, Attagene RNA transcription; actives raise or lower the signal. The gist of the method:
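Using HepG2 with transfected cis-driven reporter constructs, compound effects on endogenous factor activity are scored as reporter mRNA change at 24 h. Detection: RT-PCR, HpaI digestion, capillary electrophoresis; bidirectional fitting to DMSO.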

Assay [9] is described as follows: ATG_MRE_CIS: Attagene CIS-FACTORIAL HepG2 Assay for human Metal Responsive Element (MRE) (AID 2282954). The note with it: HepG2 MRE cis-reporter transcription, Attagene multiplex; actives raise or lower the signal. In short, it runs like this:
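Readout: capillary electrophoresis of 6-FAM-labelled, HpaI-digested RT-PCR reporter products. System: HepG2 cells carrying transient multiplexed cis reporters, dosed 24 h. Analysis: bidirectional fit, DMSO baseline.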

Assay [10] has as its target Bile acid receptor (Homo sapiens) (UniProt Q96RI1). Put plainly: ATG_IR1_CIS: Attagene CIS-FACTORIAL HepG2 Assay for human Nuclear Receptor Subfamily 1 Group H Member 4 (NR1H4), IR1 submotif (AID 2282946). The note with it: IR1 reporter transcription, actives raise or lower the signal. In short, it runs like this: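 Readout: reporter transcript levels by RT-PCR with fluorescent capillary electrophoresis, from HepG2 cells transiently transfected with multiplexed cis-regulated reporters and dosed 24 h. Gain- or loss-of-signal fitted versus DMSO negative control.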

A structure can be active in one record and inactive in another. Activity calls are given as the source filed them. How the source made its calls: active means hit-call score of the fitted dose curve at least 0.9, where 1 is the maximum; inactive means score below 0.9.

Chain of Hypoxia-inducible factor 1-alpha (Homo sapiens) (Q16665 whole entry, looked up): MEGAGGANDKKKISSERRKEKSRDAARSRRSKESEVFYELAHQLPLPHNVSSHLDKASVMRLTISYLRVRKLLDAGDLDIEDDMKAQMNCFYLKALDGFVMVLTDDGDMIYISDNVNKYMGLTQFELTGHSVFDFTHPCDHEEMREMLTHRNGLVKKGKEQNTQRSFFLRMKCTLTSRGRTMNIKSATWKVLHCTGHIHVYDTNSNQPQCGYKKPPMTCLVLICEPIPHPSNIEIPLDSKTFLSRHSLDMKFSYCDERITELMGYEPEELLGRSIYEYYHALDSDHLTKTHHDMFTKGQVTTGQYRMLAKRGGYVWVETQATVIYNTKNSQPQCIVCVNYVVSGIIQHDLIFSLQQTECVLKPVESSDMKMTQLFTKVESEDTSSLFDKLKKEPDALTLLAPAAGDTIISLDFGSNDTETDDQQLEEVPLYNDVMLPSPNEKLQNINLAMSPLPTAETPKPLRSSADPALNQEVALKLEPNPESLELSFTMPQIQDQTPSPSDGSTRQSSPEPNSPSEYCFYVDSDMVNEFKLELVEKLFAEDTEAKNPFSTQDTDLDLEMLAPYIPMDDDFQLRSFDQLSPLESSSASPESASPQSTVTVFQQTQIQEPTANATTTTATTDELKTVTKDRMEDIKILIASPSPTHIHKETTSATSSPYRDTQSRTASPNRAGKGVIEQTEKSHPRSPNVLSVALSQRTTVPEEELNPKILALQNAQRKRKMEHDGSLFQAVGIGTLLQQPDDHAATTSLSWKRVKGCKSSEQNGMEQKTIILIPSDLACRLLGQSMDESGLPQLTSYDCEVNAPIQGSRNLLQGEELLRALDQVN
Chain of Heat shock factor protein 1 (Homo sapiens) (Q00613 whole entry, looked up): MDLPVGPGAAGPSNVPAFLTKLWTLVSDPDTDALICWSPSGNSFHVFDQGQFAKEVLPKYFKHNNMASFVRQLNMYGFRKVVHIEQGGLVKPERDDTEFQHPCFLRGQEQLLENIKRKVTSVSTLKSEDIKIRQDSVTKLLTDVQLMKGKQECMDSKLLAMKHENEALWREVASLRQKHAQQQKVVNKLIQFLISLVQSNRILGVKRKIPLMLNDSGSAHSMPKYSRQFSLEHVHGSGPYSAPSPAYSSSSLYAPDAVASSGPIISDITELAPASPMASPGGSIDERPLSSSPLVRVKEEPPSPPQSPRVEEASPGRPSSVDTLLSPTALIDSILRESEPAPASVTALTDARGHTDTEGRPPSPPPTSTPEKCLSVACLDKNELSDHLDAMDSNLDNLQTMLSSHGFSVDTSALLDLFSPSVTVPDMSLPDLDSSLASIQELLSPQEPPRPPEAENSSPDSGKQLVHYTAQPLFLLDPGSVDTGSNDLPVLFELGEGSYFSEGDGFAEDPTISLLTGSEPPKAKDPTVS
Chain of Bile acid receptor (Homo sapiens) (Q96RI1 whole entry, looked up): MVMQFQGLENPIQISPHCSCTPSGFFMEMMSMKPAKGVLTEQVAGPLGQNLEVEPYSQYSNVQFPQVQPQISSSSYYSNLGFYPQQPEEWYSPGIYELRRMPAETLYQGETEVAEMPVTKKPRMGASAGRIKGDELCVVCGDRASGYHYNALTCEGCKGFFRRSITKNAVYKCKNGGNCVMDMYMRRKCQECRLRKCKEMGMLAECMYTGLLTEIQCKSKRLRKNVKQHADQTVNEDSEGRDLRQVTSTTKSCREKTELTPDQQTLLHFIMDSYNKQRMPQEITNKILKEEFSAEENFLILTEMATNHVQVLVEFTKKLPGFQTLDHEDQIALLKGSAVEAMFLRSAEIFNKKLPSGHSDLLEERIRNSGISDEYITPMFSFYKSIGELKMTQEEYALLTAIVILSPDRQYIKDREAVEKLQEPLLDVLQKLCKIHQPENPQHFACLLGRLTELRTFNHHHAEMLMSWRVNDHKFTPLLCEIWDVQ
Chain of Hepatocyte nuclear factor 6 (Homo sapiens) (Q9UBC0 whole entry, looked up): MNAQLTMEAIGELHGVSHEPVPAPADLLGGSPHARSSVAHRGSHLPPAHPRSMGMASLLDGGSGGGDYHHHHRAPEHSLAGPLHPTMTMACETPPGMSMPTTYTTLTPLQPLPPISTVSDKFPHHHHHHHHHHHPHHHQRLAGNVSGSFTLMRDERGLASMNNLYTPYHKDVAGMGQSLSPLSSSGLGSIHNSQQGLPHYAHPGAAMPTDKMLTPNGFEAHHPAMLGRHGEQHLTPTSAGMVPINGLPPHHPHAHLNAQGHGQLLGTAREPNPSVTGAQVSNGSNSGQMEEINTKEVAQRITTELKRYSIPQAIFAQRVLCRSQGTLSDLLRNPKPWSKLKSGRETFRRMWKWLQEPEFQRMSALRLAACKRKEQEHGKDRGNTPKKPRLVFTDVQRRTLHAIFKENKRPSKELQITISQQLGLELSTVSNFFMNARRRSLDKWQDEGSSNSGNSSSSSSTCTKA

For the molecule `CCCCCCCCOC(=O)c1ccc(O)cc1`, the result in [1], in assay [2], in [3], in assay [4], in [5] and in assay [6] was inactive. Further, the call in [7], in assay [8] and in assay [9] was inactive.

In the case of `CCCCC(CC)COCCO` (stereo unspecified), the molecule was called inactive in [1], in [2], in [3], in assay [4], in assay [5] and in assay [6]. For the same molecule, the molecule was classed as inactive in [7], in assay [8] and in [9].

On to `CCCCOCCOCCO`, for which the result in [1], in assay [2], in assay [3], in [4], in assay [5] and in assay [6] was inactive. For the same molecule, the result in assay [7] and in assay [8] was inactive.

On to `c1coc(CNc2ncnc3nc[nH]c23)c1`, for which the result in assay [1], in [2], in [3], in [4], in assay [5] and in [6] was inactive. Also, the molecule was called inactive in [7], in [8] and in [9].

The AC50 is the concentration at which the activity in the assay is half-maximal. For `C=C1CC/C=C(\C)CC[C@@H]2[C@@H]1CC2(C)C`, the molecule was called inactive in assay [1], in assay [3], in assay [4], in assay [5], in [6] and in [7]. In addition, the result in assay [8] and in [9] was inactive. In assay [10], the AC50 was 81.9 µM (active).

As for `COc1ccc(OC)cc1`, the call in assay [1], in assay [2], in assay [3], in assay [4], in assay [5] and in [6] was inactive. The outcome in assay [7], in assay [8] and in [9] was inactive.

Consider `CCCCOCCOC(=O)c1ccccc1C(=O)OCCOCCCC`, for which the result in assay [1], in [10], in [3], in [4], in assay [5] and in [7] was inactive. The molecule was classed as inactive in assay [8]. Moreover, the AC50 in [9] is 23.4 µM (active).

For the molecule `NC(=O)c1c(Cl)cccc1Cl`, the outcome in [1], in assay [10], in [3], in assay [4], in assay [5] and in assay [7] was inactive. Moreover, the outcome in [8] and in [9] was inactive.

As for `CC1(C)CC(=O)CC(C)(C)N1`, the molecule was called inactive in assay [1], in [2], in assay [3], in assay [4], in assay [5] and in [6]. For the same molecule, the call in [7] and in assay [8] was inactive.

Consider `COc1ccc(N)c(C)c1`, for which the molecule was classed as inactive in [1], in assay [10], in assay [3], in [4], in [7] and in [8]. The outcome in assay [9] was inactive.

Consider `CCCCCCCCCCOC(=O)c1ccccc1C(=O)OCCCCCCCC`, for which the result in assay [1], in [2], in assay [3], in [4], in assay [5] and in [6] was inactive. Besides, the call in assay [7], in assay [8] and in assay [9] was inactive.

For `NC(N)=NC(N)=NCCc1ccccc1`, the call in assay [1], in assay [2], in [3], in [4], in assay [5] and in assay [6] was inactive. Besides, the molecule was classed as inactive in assay [7], in [8] and in [9].

Consider `CCCCOC(=O)C(C)OC(=O)CCC` (stereo unspecified), for which the result in assay [1], in assay [2], in assay [3], in [4], in [5] and in [6] was inactive. Also, the result in [7], in assay [8] and in assay [9] was inactive.

Regarding `CCCO`, the molecule was classed as inactive in assay [1], in assay [2], in assay [3], in assay [4], in [5] and in [6]. For the same molecule, the molecule was classed as inactive in [7] and in assay [8].

Regarding `CCCCCc1cccc(=O)o1`, the outcome in assay [1], in assay [10], in assay [3], in assay [4], in assay [5] and in [6] was inactive. Further, the outcome in assay [7], in assay [8] and in [9] was inactive.

For the molecule `Cc1ccccc1S`, the outcome in assay [1], in [3], in [4], in [5] and in [7] was inactive. The AC50 is 55.7 µM (active) in assay [10], 113 µM (active) in [8] and 102 µM (active) in assay [9].

`Cc1cccc(C)c1`: the call in [1], in assay [2], in assay [3], in [4], in assay [5] and in assay [6] was inactive. Besides, the outcome in assay [7], in assay [8] and in assay [9] was inactive.

Consider `CC(C)N(c1ccccc1)C(C)C`, for which the molecule was classed as inactive in assay [1], in assay [2], in [3], in assay [4], in [5] and in assay [6]. The result in assay [7], in [8] and in assay [9] was inactive.

On to `CCn1cc(C(=O)O)c(=O)c2ccc(C)nc21`, for which the result in [1], in assay [10], in [3], in assay [4], in assay [8] and in [9] was inactive.

In the case of `O=S(=O)(O)CCCN1CCOCC1`, the result in assay [1], in [2], in [3], in assay [4], in assay [5] and in assay [6] was inactive. In assay [7], the molecule was classed as inactive.

`CC/C=C\CCOC(=O)C(C)C`: the outcome in [1], in assay [2], in [3], in [4], in [5] and in [6] was inactive. For the same molecule, the molecule was called inactive in assay [7] and in assay [8].

Regarding `CCCOC(=O)CC`, the molecule was called inactive in assay [1], in assay [2], in assay [3], in assay [4], in [5] and in [6]. Further, the outcome in assay [7], in assay [8] and in assay [9] was inactive.

As for `CC(C)Cc1ccccc1`, the result in assay [1], in assay [2], in [3], in assay [4], in assay [5] and in assay [6] was inactive. Moreover, the molecule was classed as inactive in [7], in assay [8] and in assay [9].

With `CCCO[Si](OCCC)(OCCC)OCCC`, the outcome in assay [1], in assay [2], in assay [3], in assay [4], in [5] and in [6] was inactive. Further, the outcome in assay [7] and in assay [8] was inactive.

As for `CC1=CC(O)CC(C)(C)C1` (stereo unspecified), the molecule was classed as inactive in [1], in [2], in assay [3], in [4], in assay [5] and in [6]. For the same molecule, the outcome in assay [7] and in assay [8] was inactive.

Consider `O=C(O)C1=NN(c2ccc(S(=O)(=O)O)cc2)C(=O)C1`, for which the molecule was called inactive in assay [1], in assay [2], in assay [3], in assay [4], in assay [5] and in assay [6]. Also, the outcome in assay [7], in assay [8] and in assay [9] was inactive.

For `CCCC1CCC(=O)CC1`, the result in assay [1], in assay [2], in [3], in assay [4], in assay [5] and in assay [6] was inactive. Further, the molecule was called inactive in assay [7], in assay [8] and in assay [9].

With `Nc1ccc(N)c([N+](=O)[O-])c1`, the molecule was called inactive in assay [1], in assay [2], in [3], in [4], in [5] and in assay [6]. The molecule was classed as inactive in assay [8] and in [9]. In addition, the AC50 in assay [8] is 25.9 µM (active).

(Values after PubChem BioAssay (EPA / NIEHS).)
